# Measurements taken from PubChem BioAssay (NCATS).
# Records with an inconclusive call do not appear. Active and inactive are the calls of the source. Calls come from the whole dose curve; as a rule, active = well fitted inhibition curve with a large enough effect in the signal ratio, with a control signal flat (not every such curve was filed as active); inconclusive = small, poorly fitted or top-dose-only effect, or effect the other way, or a change in a side signal; inactive = no such curve, though single readings can be large or run the other way; the % refers to the signal ratio.
# Target: Peroxisome proliferator-activated receptor delta (Homo sapiens) (UniProt Q03181)
# Test: qHTS assay for small molecule antagonists of peroxisome proliferator-activated receptor delta signaling (AID 588535)
# Conditions: HEK293T PPARd-UAS-bla, beta-lactamase FRET ratio, 18 h; series mostly up to 76.7 µM; activity change, negative = inhibition: at the top concentration
# Source text: NIH Chemical Genomics Center [NCGC] U.S. Environmental Protection Agency [EPA] National Institutes of Environmental Health Sciences [NIEHS] National Toxicology Program [NTP] NCGC Assay Overview The Peroxisome proliferator-activated receptors (PPARs) are lipid-activated transcription factors of the nuclear receptor superfamily with three distinct subtypes namely PPAR alpha, PPAR delta (also called PPAR beta) and PPAR gamma. All these subtypes heterodimerizes with Retinoid X receptor (RXR) and have different physiological functions. […] This role of PPAR delta implicates the potential use of its ligands in the treatment of metabolic disorders.
# NCGC Assay Protocol Summary Using a beta-lactamase reporter-gene under control Peroxisome Proliferator-Activated Receptor delta (PPAR-delta) response element, a cell-based assay [GeneBLAzer (PPAR-delta-UAS-bla assay developed by Invitrogen] was used to measure PPAR-delta ligands signaling. GeneBLAzer PPAR-delta-UAS-bla HEK293T cells were used with assay medium containing 2% charcoal/dextran FBS. The assay was performed in clear bottom black Greiner 1536-well plates. Library compounds were measured for their ability to inhibit the reporter gene activity. Compounds were screened in a titration series in 1536-well format. The fluorescence intensity (405 nm excitation, 460/530 nm emission) was measured using an EnVision plate reader. […] Concentration-response titration points for each compound were fitted to the Hill equation yielding concentrations of half-maximal inhibition (IC50) and maximal response (efficacy) values. qHTS protocol for PPAR-delta beta-lactamase assay in antagonist mode [Step] [Parameter] [Value] [Description] 1. Reagent; 5 uL; 4000 cells/well 2. Incubation; 37 C for 5 hrs 3. Compounds; 23 nL; 0.59 nM to 92 uM 4. […] Incubation; 37 C for 18 hrs 7. Detection reagent; 1 uL of CCF4-dye 8. Incubation; RT for 2 hrs 9. Detection; Fluorescence; Envision plate reader
# Chain of Peroxisome proliferator-activated receptor delta (Homo sapiens) (Q03181 whole entry, looked up): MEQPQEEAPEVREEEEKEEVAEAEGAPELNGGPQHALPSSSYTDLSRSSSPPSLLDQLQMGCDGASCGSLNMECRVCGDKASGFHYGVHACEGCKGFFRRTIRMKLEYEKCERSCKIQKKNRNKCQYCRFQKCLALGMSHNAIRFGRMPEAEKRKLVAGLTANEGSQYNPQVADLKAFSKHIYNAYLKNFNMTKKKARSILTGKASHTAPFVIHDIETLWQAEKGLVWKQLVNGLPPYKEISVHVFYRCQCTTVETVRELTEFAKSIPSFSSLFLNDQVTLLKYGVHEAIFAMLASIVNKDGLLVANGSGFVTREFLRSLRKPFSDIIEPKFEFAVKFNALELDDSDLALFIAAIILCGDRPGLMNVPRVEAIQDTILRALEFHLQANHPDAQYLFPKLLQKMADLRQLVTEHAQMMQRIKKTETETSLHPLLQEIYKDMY
Structure (SMILES),"activity change, negative = inhibition",Potency
Cc1ccc(C(=O)c2ccccc2)cc1,-3.41% (inactive),–
CC(C)Nc1nc(N)nc(Cl)n1,–,inactive
FC(F)(F)c1ccc(Cl)c(Cl)c1,-2.11% (inactive),–
Cc1ccc(N=Nc2c(O)ccc3ccccc23)c([N+](=O)[O-])c1,3.6% (inactive),–
CCCCCCCCC(=O)O,6.75% (inactive),–
CC1=CC(=O)CC(C)(C)C1,19% (inactive),–
CCCCCCCCCCCCCCCC,1.6% (inactive),–
CC1COCc2cc3c(cc21)C(C)(C)C(C)C3(C)C (stereo not given),9.47% (inactive),–
CC(C)(C)[C@H](O)[C@H](Cc1ccc(Cl)cc1)n1cncn1,21.2% (inactive),–
CC(C)=CCC[C@@H](C)[C@H]1CC[C@@]2(C)C3=C(CC[C@]12C)[C@@]1(C)CC[C@H](O)C(C)(C)[C@@H]1CC3,22.5% (inactive),–
CCCCCCCC[Si](Cl)(Cl)Cl,20.4% (inactive),–
O=C=NC1CCC(CC2CCC(N=C=O)CC2)CC1 (stereo not given),13.4% (inactive),–
CCCCOCC(C)OCC(C)O (stereo not given),-8.37% (inactive),–
C[Si]1(C)O[Si](C)(C)O[Si](C)(C)O[Si](C)(C)O[Si](C)(C)O1,2.59% (inactive),–
BrC1CCC(Br)C(Br)CCC(Br)C(Br)CCC1Br (stereo not given),9.21% (inactive),–
C=CC(=O)OCCOc1ccccc1,-13.6% (inactive),–
Cn1sccc1=O,8.22% (inactive),–
CCCCOCCOCCOC(C)=O,-1.19% (inactive),–
O=C(O)c1cccc(C(=O)O)c1,6.2% (inactive),–
CCCCC(CC)C(=O)OCCOCCOCCOC(=O)C(CC)CCCC (stereo not given),22.7% (inactive),–

Structure (SMILES),"activity change, negative = inhibition",Potency
CC(C)(C)c1n[nH]c(=O)n(N)c1=O,-22.2% (inactive),–
CCC(O)OCCCOC (stereo not given),1.29% (inactive),–
CCCCCCCCCCCCCO,24.1% (inactive),–
O=C(c1ccc(Cl)cc1)c1ccc(Cl)cc1,14.6% (inactive),–
CCC/C(=N\OCC)C1=C(O)CC(O)(CC(C)S(=O)(=O)CC)CC1=O (stereo not given),21.8% (inactive),–
CNc1nc(=O)n(C2CCCCC2)c(=O)n1C,12.8% (inactive),–
CC1(C)C(=O)NC(=O)N1CO,2.29% (inactive),–
CC(C)(C)c1ccc(C(=O)O)cc1,-2.83% (inactive),–
CS/C(=N\O)C(=O)N(C)C,10.5% (inactive),–
COC(=O)C1CCC(C(=O)OC)CC1 (stereo not given),10.3% (inactive),–
c1ccc(B(c2ccccc2)c2ccccc2)cc1,-9.13% (inactive),–
C=CCCCCCCCCC=O,17.8% (inactive),–
CCCCN(CCCC)CCCC,4.61% (inactive),–
CS(=O)(=O)c1ccc(Cl)cc1,1.52% (inactive),–
COc1ccccc1NC(=O)CC(C)=O,29.1% (inactive),–
CC(C)CCCCOC(=O)c1ccccc1C(=O)OCCCCC(C)C,-4.93% (inactive),–
CCCCCCCCCC(=O)OC,4.99% (inactive),–
CCCC/C=C\CCCCCCCCCC=O,1.36% (inactive),–
CC(Cl)(Cl)C(=O)OCCOc1cc(Cl)c(Cl)cc1Cl,11.4% (inactive),–
CN(C)c1nc(=O)n(C2CCC(O)CC2)c(=O)n1C (stereo not given),6.67% (inactive),–
